# Source: ChEMBL document CHEMBL4513216, “Probing the Open Global Health Chemical Diversity Library for Multistage-Active Starting Points for Next-Generation Antimalarials” (ACS Infect Dis, 2020)
# Hit rate of the full screen: of about 69,000 compounds, about 8,600 (12%) showed an effect of 50% or more. The sample as a whole holds a higher share of strong results than the screen did.
# Tested on: Plasmodium berghei
# Experiment: Screen against P. berghei liver stage (PbLuc), transformed with Luciferase, at 10uM
# Format: functional, HepG2
# Settings: tested at 10 uM
row,SMILES,INHIBITION [%]
1,CN1CC(=O)N(c2ccsc2)CC12CCN(C(=O)CC1CCCC1)C2 (configuration not stated),21.8
2,Fc1ccc(OCCNCCn2cccn2)cc1,0.914
3,CNC(=O)c1cn[nH]c1C1CCCN1c1nc(C)cc(C)n1 (configuration not stated),34.1
4,CC(c1ccccc1Cl)N(C)Cc1nc2c(cnn2C)c(=O)[nH]1 (configuration not stated),16.165
5,CC(c1nnc(-c2cccs2)o1)N1CCn2c(nnc2C2CC2)C1 (configuration not stated),51.5
6,O=C(c1ccnnc1)N1CCN2C[C@H](OCc3ccccn3)C[C@H]2C1,-5.05
7,CC(c1nc(C2CC2)no1)N1CCN(Cc2noc(C3CC3)n2)CC1 (configuration not stated),51.1
8,Cc1noc([C@@]23CCO[C@@H]2CCN(C(=O)c2c(C)noc2C)C3)n1,28.2
9,Cn1cccc1C(=O)N1CCC2(CCN2c2ncccn2)C1 (configuration not stated),72.2
10,NCc1cnn(-c2ccccc2C(=O)NCc2ccncc2)c1,17.1
11,Cc1ccc(CN2CC[C@@H](NC(=O)c3cccnc3)[C@H](O)C2)o1,31.1
12,CN(C(=O)COc1ccc(-c2noc(C3CCCO3)n2)cc1)C1CC1 (configuration not stated),-27.3
13,CC(C)[C@@H]1CN(C(=O)CN(C)Cc2ccccc2)C[C@H]1C(=O)O,47.9
14,c1ccc(CN2CCN3C[C@H](Oc4cccnc4)C[C@H]3C2)nc1,41.2
15,CCCN(CC)c1ccc(C(=O)N2CCCC2c2cnn(C)c2)cn1 (configuration not stated),22.3
16,CC(O)CN1CCN(C(=O)CN(C)c2ccc(C#N)cn2)CC1 (configuration not stated),18.4
17,CN(C)c1ccccc1C(=O)N1CCCC(c2cccc(C(=O)O)c2)C1 (configuration not stated),33.4
18,CCS(=O)(=O)NCC(=O)N1CCC(c2cc3ccccc3[nH]2)CC1,-17.8
19,COCCNc1c(-c2ccc(Cl)cc2)c(=O)c1=O,24.5
20,C=c1occc1=C1NC(c2cccc(CN3CCOCC3)c2)=NO1,-2.69
21,CS(=O)(=O)N1CCCC(Cc2ccnc(Nc3ccccn3)c2)C1 (configuration not stated),12.7
22,Cc1nocc1C(=O)N1CCc2c(CN(C)C)nn(C)c2C1,-1.12

row,SMILES,INHIBITION [%]
1,Cc1nc(COCC2CN(C(=O)N(C)C)Cc3nccn3C2)cs1 (configuration not stated),45.4
2,Cc1ncsc1CCN(C)C(=O)CN1CCOc2ccccc2C1,40.5
3,FC(F)(F)c1cccc(N2CCC(NCc3cccnc3)CC2)c1,71.2
4,Cc1ccccc1N1CCN(C2CCCN(C(=O)CCC(C)C)C2)CC1 (configuration not stated),46.6
5,Cc1ccoc1CNC(C)c1nnc2n1CCCC2 (configuration not stated),34.1
6,CC(C)c1noc(CN(Cc2cccs2)C2CC2)n1,41.8
7,O=S(=O)(N[C@H]1CC[C@H]1NC1Cc2ccccc2C1)c1cccnc1,68.3
8,CCc1nc(C2CCCN(C(=O)c3ccc(OC)cc3)C2)no1 (configuration not stated),-31.8
9,CC(C)c1cc(NCC2(CO)CCC2)ncn1,66.7
10,CCCC1CCCN(Cc2csc(-c3cnn(C)c3)n2)CC1 (configuration not stated),55.9
11,CCC(C)NC(=O)c1cc(S(=O)(=O)N(C)C)c(C)s1 (configuration not stated),19.5
12,Cc1ccc(S(=O)(=O)CCC(=O)NCc2nnc3n2CCC3)cc1,-2.34
13,NC(=O)C1(CCCc2ccccn2)CCCN(c2ncccn2)C1 (configuration not stated),-6.3
14,CC(C)CNc1nc2c(cc1C(=O)NCC1CC1)CCNCC2,94.5
15,CC(CNCc1ccc(Cl)c(Cl)c1)Oc1ccccn1 (configuration not stated),-41.8
16,CC(C)Cc1cc(NC(=O)c2ccccn2)n(C)n1,37.4
17,CCn1nnnc1-c1cccc(NC(=O)CCOC(C)C)c1,4.01
18,COC(=O)C1=C(C)N=C2SCC(=O)N2C1c1cnn(C)c1C (configuration not stated),22.6
19,O=S(=O)(CCCN1CCCCC1Cn1cncn1)c1ccccc1 (configuration not stated),-29.8
20,Cc1nc(C(C)Nc2nc3c(s2)c(C)nn3C)n[nH]1 (configuration not stated),52.1
21,Cc1cc(-c2cnn(CCNC(=O)c3snnc3C)c2C2CC2)on1,21.9
22,CC(C#N)(NC(=O)c1ccc(C#N)cc1)C1CC1 (configuration not stated),2.45

row,SMILES,INHIBITION [%]
1,CCN(CC)CC1CCN(Cc2ccn(C)c(=O)c2)CC1,-18
2,Cc1ccc(C(=O)N2C[C@@H]3CN(c4ncccn4)C[C@@H]3C2)cn1,76.4
3,O=C(c1cnccn1)N1CCC(Cc2cnc3[nH]ccc3c2)CC1,17.1
4,CC(C)c1nn(C)c(N2CCOCC2)c1CNCCC(=O)N(C)C,24.95
5,COc1ccc(C(C)N(C)Cc2nc3c(cnn3C)c(=O)[nH]2)cc1 (configuration not stated),0.7
6,COc1c(CNCc2cccnc2N2CCOCC2)c(C)nn1C,-7.7
7,CC(CN1CCOCC1)n1cncc1-c1cnn(Cc2ccccc2)c1 (configuration not stated),-3.135
8,Cc1nnc([C@@]23CCO[C@@H]2CCN(S(C)(=O)=O)C3)o1,23.3
9,COc1ccc(OCc2cc(C(=O)N3CCC(O)CC3)n[nH]2)c(Cl)c1,-3.75
10,CC(C)N1[C@@H](C(=O)NCCN(C)C)C[C@H]2CN(c3ncccn3)C[C@H]21,37.8
11,O=C(CCn1cncn1)NC1(c2cccc(Br)c2)CCC1,33.5
12,COc1ncccc1C(=O)N1CCC2(CC1)CC(OC)CO2 (configuration not stated),25.8
13,OCCN(Cc1ccncc1)CC1(c2ccc(Cl)cc2)CCCC1,18.3
14,COc1ccc(C(=O)NCC2CCCN(C3CCOCC3)C2)c(O)c1 (configuration not stated),57.4
15,Cc1csc(C2NC3(CCCC3)C(=O)N2CC2CC2)n1 (configuration not stated),43.5
16,Cc1nn(C)c(N2CCOCC2)c1CNC(C)c1cccs1 (configuration not stated),16.9
17,COCc1nc(CN2C(=O)OC[C@@H]2C(C)C)no1,27.6
18,Cc1ccc(C)c(S(=O)(=O)CCN2CCc3c(ncn3C)C2)c1,19.4
19,CN(C)C(=O)N1CCN(C(=O)c2cccc(Cl)c2)CC2(CNC(=O)C2)C1 (configuration not stated),79.6
20,CNc1nc(C2CCCN2C(C)=O)nc2c1CN(CCO)CC2 (configuration not stated),11.5
21,c1ccc(CN2CCc3nnc(COc4ccccn4)n3CC2)nc1,21.5
22,CNC(=O)C(CCSC)NC(=O)c1ccc2ccccc2n1 (configuration not stated),19.1

row,SMILES,INHIBITION [%]
1,COCCNC(=O)C[C@@H]1COC[C@H]2CN(C(=O)COC)C[C@@H]12,13.1
2,CCCS(=O)(=O)N1CCc2nc(N3CCOCC3)nc(N(C)C)c2C1,43.8
3,CCN(CC)C(=O)NCCc1ccn(-c2ccccc2)n1,7.67
4,CC(C)CC(NCc1ccsc1)c1ccccn1 (configuration not stated),44.6
5,COc1ccc(-c2cn3c(n2)CO[C@@H](CNCc2nccn2C)C3)cc1,16.2
6,Cc1cnc(N2CC[C@@H]3O[C@@H](COCC(=O)N(C)C)CC[C@@H]32)nc1,18.2
7,Cn1cc(NC(=O)NC2CCCN(c3ccccc3Cl)C2=O)cn1 (configuration not stated),24.8
8,O=C(CSc1ccccn1)N1C[C@@H]2CC[C@H]1CN(Cc1cscn1)C2,-38.9
9,CC(C(=O)N1CCCN(Cc2cnn(C)c2)CC1)n1ccnc1 (configuration not stated),48.1
10,Cc1cc(-c2cnn(CCNC(=O)c3cnn(C)c3)c2C2CC2)on1,10
11,CC(C)CCN1C[C@@H]2C[C@H](C(=O)NCc3ccccc3)[C@H](C1)O2,11.6
12,CNc1nc(C)c(C(=O)N2CCC(C(O)Cc3ccccc3)CC2)s1 (configuration not stated),61.2
13,Cc1cccc(CN2C[C@@H]3OCCN(c4cnccn4)[C@@H]3C2)n1,-18.5
14,Cc1cc(Cc2ccc(F)cc2)cc(C2CCCNC2)n1 (configuration not stated),32.3
15,O=C(CCCc1cn[nH]c1)N1C[C@@H](CN2CCCCCC2)[C@@H](CO)C1,52.2
16,CCCn1nnc2c(sc3nc(N4CCOCC4)c4c(c32)CCC4)c1=O,80.6
17,Cc1ccc(CN2CCOCC3(CCN(Cc4cccs4)C3)C2)o1 (configuration not stated),-34
18,CCN(CC)C(CNCc1ccc(OC)c(F)c1)c1ccco1 (configuration not stated),-75
19,CN1CCN(Cc2cnc3n2CCN(C(=O)c2ccccn2)C3)CC1,40.4
20,CC(C)c1nc2c(n1C)CCN(Cc1cccc(OCC(N)=O)c1)C2,7.08
21,Cc1cc(C(=O)N2CCCC2c2c(C)nn(C)c2C)no1 (configuration not stated),23.5
22,NC(=O)CNC(=O)c1ccc(CNCc2ccc(F)cc2F)cc1,54.5

row,SMILES,INHIBITION [%]
1,CCCn1c(C)c(CC(=O)N(C)CCO)c2c1CC(C)(C)CC2=O,48.1
2,Cn1cncc1CN1CCOC(Cc2ccccc2)C1 (configuration not stated),-54.1
3,O=C1CCC(=O)N1CCN1CCN(c2cc(F)ccc2F)CC1,79.1
4,OCCNc1cc(N2CCN(Cc3ccccc3)C(CCO)C2)ncn1 (configuration not stated),-11.8
5,Cc1ccc(CN(CCCn2ccnc2)Cc2c(F)cccc2F)s1,94.1
6,CC(=O)N1N=C(c2ccccc2)OC1C(=O)N(C)CCc1ccccc1 (configuration not stated),38.2
7,CN(C)c1cc2c(nn1)CCN(C(=O)C1COc3ccccc3C1)C2 (configuration not stated),20.2
8,Cc1cccc(CN2CCC3(CCN(c4ccccn4)C3)C2=O)c1 (configuration not stated),20.7
9,Cc1nc(CN2CCCC(N(C)CCCc3ccccc3)C2)no1 (configuration not stated),-11.4
10,O=C(NCc1cccnc1)[C@@H]1CC[C@@H]2[C@@H](CCN2c2ncccn2)O1,96.3
11,CS(=O)(=O)N1CCCC(Cc2cncc(-c3ccccc3C(=O)O)n2)C1 (configuration not stated),-1.85
12,O=S(=O)(Cc1ccon1)N1CCN(c2ccncc2Cl)CC1,38.9
13,Cc1nc(CSCCC(=O)NCc2ccc(-n3cncn3)nc2)cs1,16.8
14,O=C(COc1ccccc1)NCC1CCN(Cc2ccsc2)CC1,27
15,CCc1ccc(S(=O)(=O)NCC2CCN(c3cnccn3)CC2)s1,83
16,CC(C)CNC(=O)c1sccc1-n1cnnn1,32.3
17,CCn1cc(NC(=O)CN2CCC(Oc3ccc(F)cc3)CC2)c(C)n1,58
18,NC(=O)COc1ccc(C2NC(=O)CN2Cc2ccc(Br)cc2)cc1 (configuration not stated),15.9
19,Cn1c(CCC(=O)N2CCC3(CCCO3)CC2)nc2cccnc21,27.4
